Results on four molecules are retold here after PubChem BioAssay (EPA / NIEHS).

Each structure is given as a SMILES string. The source holds several records for some structures; these can differ, active in one and inactive in another. Calls of active or inactive are those of the source. Rule for the calls: active = hit-call score of the fitted dose curve at least 0.9, where 1 is the maximum; inactive = score below 0.9.

Read-out in assay [1]: Macrophage colony-stimulating factor (MCSF), CSF1 (gene 1435)
The assay can be described thus: BSK_hDFCGF_MCSF: BioMAP Diversity Plus: hDFCGF Assay for Macrophage colony-stimulating factor (MCSF) Biomarker Activity (AID 2283060). The note with it: primary human foreskin fibroblasts; actives raise or lower the signal. The gist of the method:
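M-CSF levels read by ELISA at 24 h post-dosing in human skin fibroblasts. Parallel cultures stained with SRB assessed cytotoxicity at the same time point; response fitted in both directions against the DMSO baseline.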

Assay [2] in a line: BSK_hDFCGF_SRB: Viability Assessment in the BioMAP Diversity Plus: hDFCGF Assay (AID 2283061).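 Note: cells exposed to compound for 24 h before the read.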 The note with it: primary human foreskin fibroblasts. The procedure, abridged:
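Viability was read as total protein: after 10% TCA fixation, wells were stained with 0.1% sulforhodamine B and read at 560 nm. Primary human foreskin fibroblasts were dosed for 24 h, with bidirectional fitting versus DMSO.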

Read-out in assay [3]: TIMP metallopeptidase inhibitor 1 (TIMP1), TIMP1 (gene 7076)
The assay can be described thus: BSK_hDFCGF_TIMP1: BioMAP Diversity Plus: hDFCGF Assay for TIMP metallopeptidase inhibitor 1 (TIMP1) Biomarker Activity (AID 2283062). The note with it: primary human foreskin fibroblasts; actives raise or lower the signal. The procedure, abridged:
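TIMP-1 measured by ELISA 24 h after chemical dosing of primary human skin fibroblasts, with gain or loss fitted relative to DMSO. Parallel SRB staining (560 nm) monitored overt cytotoxicity.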

Read-out in assay [4]: Monokine induced gamma interferon (MIG), CXCL9 (gene 4283)
The assay can be described thus: BSK_hDFCGF_MIG: BioMAP Diversity Plus: hDFCGF Assay for Monokine induced gamma interferon (MIG) Biomarker Activity (AID 2283063). The note with it: primary human foreskin fibroblasts; actives raise or lower the signal. The gist of the method: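 Human primary foreskin fibroblasts in the hDFCGF system, exposed to test chemical for 24 h; MIG measured by ELISA. Bidirectional curve fitting against DMSO negative control as activity baseline.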

Read-out in assay [5]: Matrix Metallopeptidase 1 (MMP1), MMP1 (gene 4312)
The assay can be described thus: BSK_hDFCGF_MMP1: BioMAP Diversity Plus: hDFCGF Assay for Matrix Metallopeptidase 1 (MMP1) Biomarker Activity (AID 2283064). The note with it: primary human foreskin fibroblasts; actives raise or lower the signal. The gist of the method:
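Primary human foreskin fibroblasts exposed to chemicals for 24 h; MMP1 measured by ELISA. Cytotoxicity tracked by SRB staining in parallel cultures; bidirectional fit relative to DMSO.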

Read-out in assay [6]: Vascular cell adhesion molecule 1 (VCAM1), VCAM1 (gene 7412)
The assay can be described thus: BSK_hDFCGF_VCAM1: BioMAP Diversity Plus: hDFCGF Assay for Vascular cell adhesion molecule 1 (VCAM1) Biomarker Activity (AID 2283065). The note with it: primary human foreskin fibroblasts; actives raise or lower the signal. The gist of the method:
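ELISA readout of VCAM-1 on human dermal fibroblast primary cultures, 24 h after chemical exposure. Gain or loss of signal fitted in both directions against DMSO baseline.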

Read-out in assay [7]: Plasminogen activator inhibitor-1 (PAI1), SERPINE1 (gene 5054)
The assay can be described thus: BSK_hDFCGF_PAI1: BioMAP Diversity Plus: hDFCGF Assay for Plasminogen activator inhibitor-1 (PAI1) Biomarker Activity (AID 2283066). The note with it: primary human foreskin fibroblasts; actives raise or lower the signal. The gist of the method: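 Primary dermal fibroblasts (human foreskin), hDFCGF system; compound 24 h; PAI-1 by ELISA; bidirectional fit vs DMSO control.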

Read-out in assay [8]: Intercellular Adhesion Molecule 1 (ICAM1), ICAM1 (gene 3383)
The assay can be described thus: BSK_KF3CT_ICAM1: BioMAP Diversity Plus: KF3CT Assay for Intercellular Adhesion Molecule 1 (ICAM1) Biomarker Activity (AID 2283067). The note with it: primary human keratinocytes with fibroblasts; actives raise or lower the signal. The gist of the method: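 Cell-surface ICAM-1 was measured by ELISA 24 h after dosing primary human skin keratinocytes co-cultured with fibroblasts. Parallel SRB staining tracked overt cytotoxicity. Gain or loss of signal was fitted relative to DMSO.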

Read-out in assay [9]: Interferon-gamma inducible Protein 10 (IP10), CXCL10 (gene 3627)
The assay can be described thus: BSK_KF3CT_IP10: BioMAP Diversity Plus: KF3CT Assay for Interferon-gamma inducible Protein 10 (IP10) Biomarker Activity (AID 2283068). The note with it: primary human keratinocytes with fibroblasts; actives raise or lower the signal. The procedure, abridged: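 Human keratinocyte plus foreskin fibroblast primary co-culture exposed to test chemical for 24 h; IP-10 measured by ELISA. Concentration-response fitted bidirectionally against DMSO control as baseline.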

Assay [10] in a line: BSK_KF3CT_SRB: Viability Assessment in the BioMAP Diversity Plus: KF3CT Assay (AID 2283069).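 Note: total protein by sulforhodamine B staining as a cytotoxicity measure; read 24 h after compound addition.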 The note with it: primary human keratinocytes with fibroblasts. The procedure, abridged: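 Human keratinocyte and foreskin fibroblast co-culture exposed to chemical for 24 h. Total protein measured in parallel cultures by 0.1% sulforhodamine B staining after 10% TCA fixation, read at 560 nm; bidirectional fit relative to DMSO.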

Read-out in assay [11]: Interleukin-1 alpha (IL1a), IL1A (gene 3552)
The assay can be described thus: BSK_KF3CT_IL1a: BioMAP Diversity Plus: KF3CT Assay for Interleukin-1 alpha (IL1a) Biomarker Activity (AID 2283070). The note with it: primary human keratinocytes with fibroblasts; actives raise or lower the signal. The gist of the method: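 Primary human keratinocyte plus foreskin fibroblast co-culture, dosed and measured at 24 h in 96-well plates. IL-1a level quantified by ELISA; bidirectional fit relative to DMSO.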

Read-out in assay [12]: TIMP metallopeptidase inhibitor 2 (TIMP2), TIMP2 (gene 7077)
The assay can be described thus: BSK_KF3CT_TIMP2: BioMAP Diversity Plus: KF3CT Assay for TIMP metallopeptidase inhibitor 2 (TIMP2) Biomarker Activity (AID 2283071). The note with it: primary human keratinocytes with fibroblasts; actives raise or lower the signal. The gist of the method:
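Cells: human keratinocytes co-cultured with foreskin fibroblasts. Treat with chemical, 24 h. Measure TIMP-2 by ELISA; fit curves bidirectionally vs DMSO baseline.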

Read-out in assay [13]: C-C motif chemokine 2 (Homo sapiens) (UniProt P13500)
The assay can be described thus: BSK_KF3CT_MCP1: BioMAP Diversity Plus: KF3CT Assay for Monocyte Chemoattractant Protein 1 (MCP1/CCL2) Biomarker Activity (AID 2283073). The note with it: primary human keratinocytes with fibroblasts; actives raise or lower the signal. The procedure, abridged: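 ELISA read-out of MCP-1, 24 h post-dose, in primary human skin keratinocytes co-cultured with fibroblasts. Parallel SRB staining monitors cytotoxicity; changes fitted both directions relative to DMSO.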

Read-out in assay [14]: urokinase plasminogen activator (uPA), PLAU (gene 5328)
The assay can be described thus: BSK_KF3CT_uPA: BioMAP Diversity Plus: KF3CT Assay for urokinase plasminogen activator (uPA) Biomarker Activity (AID 2283075). The note with it: primary human keratinocytes with fibroblasts; actives raise or lower the signal. The gist of the method: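 Primary human keratinocyte/foreskin fibroblast co-culture exposed to chemical; uPA measured by ELISA at 24 h. Bidirectional fit versus DMSO, with parallel SRB total-protein staining for cytotoxicity.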

Read-out in another assay: CD40, CD40 (gene 958)
The assay can be described thus: BSK_LPS_CD40: BioMAP Diversity Plus: LPS Assay for CD40 Biomarker Activity (AID 2283076). The note with it: primary human HUVEC with PBMC; actives raise or lower the signal. The procedure, abridged: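 In the LPS system of human endothelial cells with peripheral blood mononuclear cells, CD40 levels were read by ELISA 24 h post-treatment. Signal changes in either direction were fitted against the DMSO baseline, with parallel SRB protein staining.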

Read-out in assay [15]: E-selectin (Homo sapiens) (UniProt P16581)
The assay can be described thus: BSK_LPS_Eselectin: BioMAP Diversity Plus: LPS Assay for Eselectin Biomarker Activity (AID 2283077). The note with it: primary human HUVEC with PBMC; actives raise or lower the signal. The gist of the method:
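E-selectin ELISA on LPS-stimulated endothelial cell/PBMC co-cultures, read 24 h post-treatment; gains and losses fitted against DMSO. Parallel SRB staining (0.1% SRB after 10% TCA fixation, 560 nm) flags overt cytotoxicity.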

Read-out in assay [16]: Interleukin-8 (IL8), CXCL8 (gene 3576)
The assay can be described thus: BSK_LPS_IL8: BioMAP Diversity Plus: LPS Assay for Interleukin-8 (IL8) Biomarker Activity (AID 2283078). The note with it: primary human HUVEC with PBMC; actives raise or lower the signal. The gist of the method:
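ELISA read-out of IL-8 after 24 h chemical treatment of LPS-activated endothelial/PBMC human primary co-cultures. Changes either up or down relative to DMSO; overt cytotoxicity checked by sulforhodamine B staining in parallel wells.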

The nature of assay [17]: BSK_LPS_SRB: Viability Assessment in the BioMAP Diversity Plus: LPS Assay (AID 2283079).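 Note: total protein by sulforhodamine B absorbance as a cytotoxicity measure; measured one day after compound addition.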 The note with it: primary human HUVEC with PBMC. The gist of the method:
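SRB viability endpoint: cells fixed with 10% TCA, stained with 0.1% SRB, read at 560 nm, 24 h post-dose. HUVEC/PBMC co-culture; signal change in either direction scored relative to DMSO.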

Read-out in assay [18]: Interleukin-1 alpha (IL1a), IL1A (gene 3552)
The assay can be described thus: BSK_LPS_IL1a: BioMAP Diversity Plus: LPS Assay for Interleukin-1 alpha (IL1a) Biomarker Activity (AID 2283080). The note with it: primary human HUVEC with PBMC; actives raise or lower the signal. The gist of the method:
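Readout is IL-1a level by ELISA, 24 h post-dose, fitted as gain or loss relative to DMSO. System: LPS-activated human primary co-culture of vascular endothelium and peripheral blood mononuclear cells, with parallel SRB total-protein cytotoxicity.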

Chain of E-selectin (Homo sapiens) (P16581 whole entry, looked up): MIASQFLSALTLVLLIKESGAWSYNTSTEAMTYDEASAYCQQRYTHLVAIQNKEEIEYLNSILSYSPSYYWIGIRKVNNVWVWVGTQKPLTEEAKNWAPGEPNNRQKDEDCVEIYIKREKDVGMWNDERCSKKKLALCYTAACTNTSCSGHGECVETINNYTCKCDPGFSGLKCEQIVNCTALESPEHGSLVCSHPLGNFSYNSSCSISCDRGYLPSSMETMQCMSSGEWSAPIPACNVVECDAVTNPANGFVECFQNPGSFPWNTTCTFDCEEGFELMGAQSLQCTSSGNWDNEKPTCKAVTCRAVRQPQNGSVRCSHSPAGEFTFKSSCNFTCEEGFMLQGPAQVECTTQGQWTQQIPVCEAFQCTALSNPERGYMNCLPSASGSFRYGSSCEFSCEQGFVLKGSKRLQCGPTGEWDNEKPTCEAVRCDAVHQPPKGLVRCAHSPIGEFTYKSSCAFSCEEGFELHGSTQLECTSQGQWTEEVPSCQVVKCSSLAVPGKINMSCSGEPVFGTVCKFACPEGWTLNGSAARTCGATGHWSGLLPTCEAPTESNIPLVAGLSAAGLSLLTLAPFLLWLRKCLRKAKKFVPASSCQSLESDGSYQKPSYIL

Usually AC50 stands for the concentration at which the activity in the assay is half-maximal. For the molecule `CCO[Si](CCC(F)(F)C(F)(F)C(F)(F)C(F)(F)C(F)(F)C(F)(F)F)(OCC)OCC`, the result in [1], in assay [2], in assay [3], in assay [4], in assay [5] and in assay [6] was inactive. Further, the result in [7], in assay [8], in [9], in assay [10], in assay [11] and in assay [12] was inactive. In addition, the outcome was “inactive” in [13]; “inactive” in [14]; “inactive” in the assay with CD40, CD40 (gene 958); “inactive” in assay [15]; “inactive” in [16]; “inactive” in assay [17]. The AC50 with CD40, CD40 (gene 958) is 1.4 µM (active).

`C=CC/C=C/C/C=C/C/C=C/C`: the result in assay [1], in assay [2], in [3], in [4], in [6] and in [8] was inactive. Besides, the outcome in [9], in assay [10], in assay [11], in [12], in assay [13] and in assay [14] was inactive. The outcome with CD40, CD40 (gene 958) was “inactive”; in assay [15] it was “inactive”; in assay [16], “inactive”; in assay [17], “inactive”; in assay [18], “inactive”. In addition, the AC50 in [5] is 0.016 µM (active); in assay [7] it was 0.141 µM (active).

In the case of `O[Si](c1ccccc1)(c1ccccc1)c1ccccc1`, the AC50 in assay [1] was 5.61 µM (active); in [2], 5.35 µM (active); in [7] it was 5.43 µM (active); in assay [12], 10.3 µM (active); in the assay with CD40, CD40 (gene 958), 24.4 µM (active); in [17], 28.6 µM (active). Further, the result in assay [3], in [4], in assay [5], in assay [6], in assay [8] and in [9] was inactive. For the same molecule, the outcome in assay [10], in [11], in assay [13], in assay [14], in [15] and in [16] was inactive. In addition, the result in assay [18] was inactive.

As to `OCCCC(F)(F)C(F)(F)C(F)(F)F`, the result in assay [1], in assay [2], in [3], in assay [4], in assay [5] and in assay [6] was inactive. The outcome in assay [7], in [8], in assay [9], in assay [10], in [11] and in assay [12] was inactive. Moreover, the outcome in assay [13] was “inactive”; in assay [14], “inactive”; with CD40, CD40 (gene 958), “inactive”; in [15] it was “inactive”; in assay [16], “inactive”; in assay [17], “inactive”.
